Experimental data from PubChem BioAssay (NCI).
About 83,000 compounds went through this panel and 20% of them were active in at least one assay; those are over-represented in the sample as a whole.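 In brief: 96-well plates, 48 h treatment, single concentration, percent growth endpoint.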 Calls of active or inactive are those of the source. Rule for the calls: active = growth percent below 10; inactive = the rest.

system: HL-60(TB) leukemia; assay: NCI-60 one-dose screen, 48 h (100 = growth as untreated, 0 = no growth, -100 = all killed); details: 10 µM unless noted

SMILES	growth
OC(CN1CCCC2CCCCC21)c1cc2ccccc2c2ccccc12 (stereo not given)	84.9% (inactive)
Cc1ccc(-c2cnc3sc4ccc(Cl)cc4n23)cc1	90.5% (inactive)
C[C@]12CCC(=O)C=C1CC[C@H]1[C@@H]3C[C@@H](O)[C@](O)(C(=O)CO)[C@@]3(C)C[C@H](O)[C@@]12F	98.1% (inactive)
CC/C(=C(\CC)c1ccc(OCCN(CC)CC)cc1)c1ccc(OCCN(CC)CC)cc1	-3.52% (active)
COc1ccc(CC(=O)c2ccc(O)cc2O)cc1	106% (inactive)
CCC(C)N(CCNc1cc(OC)cc2cccnc12)CC(C)C (stereo not given)	73.9% (inactive)
COc1cc2c(cc1OCCCN1CCN(C(=S)SCCC(C#N)(c3ccccc3)c3ccccc3)CC1)N=C[C@@H]1CCCN1C2=O	0.178% (active)
Cc1c(C(=O)Nc2ccccc2F)sc2c(=O)[nH]cnc12	83.2% (inactive)
CC(C)(C)OC(=O)NCCc1ccc(N)cc1	89.4% (inactive)
O=C1c2ccccc2C(=O)c2sc(Nc3ccc(Cl)cc3)nc21	-10.8% (active)
C/C(=N\N1CC(=O)NC1=O)c1ccc([N+](=O)[O-])o1	62.7% (inactive)
O=C(Nc1ccc(-c2ccc3c(c2)NC(=O)/C3=C\c2ccc[nH]2)cc1)NC1CC1	98.3% (inactive)
Cn1cc(-c2csc(-c3cn(C(=O)OC(C)(C)C)c4ccccc34)n2)c2ccnc(Cl)c21	67.5% (inactive)
C[C@@]1(CO)[C@H](O)CC[C@@]2(C)[C@H]1CC[C@H]1C[C@@H]3C[C@@]12CC[C@@]3(O)COC(=O)CN	3.18% (active)
C=CCNc1nc(NN2C(=O)c3cccc4cccc(c34)C2=O)nc(-n2cnc3ccccc32)n1	93.9% (inactive)
C=C1C(=O)O[C@H]2[C@H]1CC/C(COC(=O)C(=O)c1c[nH]c3ccc(OC)cc13)=C\CC[C@@]1(C)O[C@@H]21	-53.2% (active)
COc1cc(/C=C\c2cc(OC)c(OC)c(OC)c2)cc(NS(=O)(=O)c2ccc(Cl)cc2)c1OC	-31% (active)
CCc1nc2ccccc2[nH]1	105% (inactive)
CN(C)CCC(O)(Cc1ccccc1)c1ccccc1 (stereo not given)	85% (inactive)
CCCCN(CCCC)c1ccc(C(=N)c2ccc(N(C)C)cc2)cc1	-55.1% (active)

SMILES	growth
CC1Cc2c(ncn3c(-c4ccc(F)cc4)nnc23)N(C)c2ccccc21 (stereo not given)	91.2% (inactive)
Cc1cc2c(cc1C)NC1=C(N2)OC(c2c3ccccc3cc3ccccc23)C1=O (stereo not given)	2.98% (active)
O=C1NC(=O)C(Cn2cnc3ccccc32)N1 (stereo not given)	95.8% (inactive)
CNCCNc1nc2ccccc2c2c(=O)c3cccc(C)c3sc12	-39.8% (active)
COc1ccc(OC)c(-c2c(C#N)c(-c3ccc(Cl)cc3)nc3c2c(-c2ccccc2)nn3-c2ccccc2)c1	99% (inactive)
Nc1cc(NN=C(c2ccc(O)cc2)c2ccc(O)cc2)c([N+](=O)[O-])cc1[N+](=O)[O-]	66.4% (inactive)
Cc1cc(N/N=C/c2nc(-c3ccc(Cl)cc3)oc2C)c2cc(Cl)ccc2n1	8.08% (active)
COc1cc(/C=C2\C(=O)Nc3cc(C)c(O)cc32)cc(OC)c1OC	46.7% (inactive)
COc1ccc(-c2ccccc2)cc1-c1c(Nc2cc(Cl)cc(Cl)c2O)c(=O)c1=O	-29.8% (active)
N#Cc1c(N)nc2c(c1N)C(c1ccc(F)cc1)c1ccc(N)cc1O2 (stereo not given)	110% (inactive)
O=[N+]([O-])c1ccc(N2c3ccncc3Sc3ccncc32)cc1	102% (inactive)
Nc1nc(Nc2ccccc2SSc2ccccc2Nc2nc(N)nc(-c3ccc(I)cc3)n2)nc(-c2ccc(I)cc2)n1	83.1% (inactive)
O=CN1N=C(c2ccc3c(c2)OCO3)CC1c1cccc(Nc2ccnc3cc(C(F)(F)F)ccc23)c1 (stereo not given)	72.8% (inactive)
O=C(/C=C/c1ccc(F)cc1)c1ccc(NC(=O)N2CCN(c3cc4c(cc3F)c(=O)c(C(=O)O)cn4C3CC3)CC2)cc1	98.1% (inactive)
O=C(/C=C/C12c3ccccc3C(c3ccccc31)C1C(=O)NC(=O)C12)c1ccc(Cl)cc1 (stereo not given)	-6.98% (active)
Cc1csc(Nc2nc(-c3cccc(Cl)c3)nc(C(Cl)(Cl)Cl)n2)n1	-10.2% (active)
C[N+](C)(C/C=C/c1ccccc1)Cc1ccccc1	92.6% (inactive)
COc1cc2oc(-c3cccc(C(=O)Nc4ccccc4)c3)cc(=O)c2c(O)c1OC	92.7% (inactive)
CCOC(=O)Nc1ccc(C(=O)/C=C/c2ccccc2)cc1	45.4% (inactive)
COc1ccc(NS(=O)(=O)c2ccc(C)cc2)c([N+](=O)[O-])c1	90.7% (inactive)
